Source: paper PMC12820563, “FoxP3 forms a head-to-head dimer in vivo and stabilizes its multimerization on adjacent microsatellites”
Over roughly 16,000 sequences, “rpm ratio (pull-down/input)” has its median near 0.94; the highest 2% begin near 1.7. Only a selection was taken, and the highest values are over-represented in it overall.

target: T1, MBP-FoxP1dN (Mus musculus, UniProt P58462 326-579); test: PD-seq (MBP pull-down with sequencing); 20 mM Tris-HCl pH 7.5, 100 mM NaCl, 1.5 mM MgCl2, 0.4 uM protein, 0.1 uM dsDNA library, 30 min, room temperature, amylose pull-down; high values mean tight binding; settings: protein: recombinant; tags: His6-MBP; chain copies: 2; dsDNA, one strand shown
T1 sequence: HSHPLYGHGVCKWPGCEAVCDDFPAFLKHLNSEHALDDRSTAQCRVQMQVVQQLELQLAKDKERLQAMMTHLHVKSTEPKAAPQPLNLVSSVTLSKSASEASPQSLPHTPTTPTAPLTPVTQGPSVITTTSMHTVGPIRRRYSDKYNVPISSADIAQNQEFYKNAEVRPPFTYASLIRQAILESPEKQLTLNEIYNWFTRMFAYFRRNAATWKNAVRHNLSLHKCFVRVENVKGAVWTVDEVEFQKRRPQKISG
Summary of the method: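 Binding is the reads-per-million enrichment of pull-down relative to input, pooled across replicates. For this, 0.4 µM His6-MBP-tagged mouse FoxP3 or FoxP1 fragment lacking the N-terminus, made in E. coli, was incubated with 0.1 µM Klenow-filled double-stranded degenerate DNA library for 30 min at room temperature in Tris pH 7.5 buffer with NaCl and MgCl2. Complexes bound to amylose resin were washed three times before proteinase K released the DNA for PCR barcoding and Illumina sequencing.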

Sequence | binding signal
GATGATTGTTCTCCCAGCTGATGAATTCTGCGCGTCGAGTAAACAAATTTTCCTAATCTTTCTGTTCAAGCGCCATCTAC | 0.978 RPM ratio (pull-down/input)
GATGATTGTTCTCCCAGCTGATGAATTGTTTTTCTCGAGTAAACAAATTTTCCTAATCTTTCTGTTCAAGCGCCATCTAC | 2.22 RPM ratio (pull-down/input)
GATGATTGTTCTCCCAGCTGATGAATTAAGGTGCTCGAGTAAACAAATTTTCCTAATCTTTCTGTTCAAGCGCCATCTAC | 0.849 RPM ratio (pull-down/input)
GATGATTGTTCTCCCAGCTGATGAATTGTTGACTTCGAGTAAACAAATTTTCCTAATCTTTCTGTTCAAGCGCCATCTAC | 2.11 RPM ratio (pull-down/input)
GATGATTGTTCTCCCAGCTGATGAATTGTTTGGTTCGAGTAAACAAATTTTCCTAATCTTTCTGTTCAAGCGCCATCTAC | 1.81 RPM ratio (pull-down/input)
GATGATTGTTCTCCCAGCTGATGAATTTTTACCATCGAGTAAACAAATTTTCCTAATCTTTCTGTTCAAGCGCCATCTAC | 1.01 RPM ratio (pull-down/input)
GATGATTGTTCTCCCAGCTGATGAATTAACACATTCGAGTAAACAAATTTTCCTAATCTTTCTGTTCAAGCGCCATCTAC | 1.18 RPM ratio (pull-down/input)
GATGATTGTTCTCCCAGCTGATGAATTATTAACCTCGAGTAAACAAATTTTCCTAATCTTTCTGTTCAAGCGCCATCTAC | 1.06 RPM ratio (pull-down/input)
GATGATTGTTCTCCCAGCTGATGAATTCATGATGTCGAGTAAACAAATTTTCCTAATCTTTCTGTTCAAGCGCCATCTAC | 1.21 RPM ratio (pull-down/input)
GATGATTGTTCTCCCAGCTGATGAATTGTATTGATCGAGTAAACAAATTTTCCTAATCTTTCTGTTCAAGCGCCATCTAC | 2.22 RPM ratio (pull-down/input)
GATGATTGTTCTCCCAGCTGATGAATTGTCACGGTCGAGTAAACAAATTTTCCTAATCTTTCTGTTCAAGCGCCATCTAC | 0.924 RPM ratio (pull-down/input)
GATGATTGTTCTCCCAGCTGATGAATTTGATCACTCGAGTAAACAAATTTTCCTAATCTTTCTGTTCAAGCGCCATCTAC | 1.02 RPM ratio (pull-down/input)
GATGATTGTTCTCCCAGCTGATGAATTTTTTAGCTCGAGTAAACAAATTTTCCTAATCTTTCTGTTCAAGCGCCATCTAC | 0.853 RPM ratio (pull-down/input)
GATGATTGTTCTCCCAGCTGATGAATTCTTTTTTTCGAGTAAACAAATTTTCCTAATCTTTCTGTTCAAGCGCCATCTAC | 1.07 RPM ratio (pull-down/input)
GATGATTGTTCTCCCAGCTGATGAATTCGTGTTGTCGAGTAAACAAATTTTCCTAATCTTTCTGTTCAAGCGCCATCTAC | 2.52 RPM ratio (pull-down/input)
GATGATTGTTCTCCCAGCTGATGAATTGTTTGCGTCGAGTAAACAAATTTTCCTAATCTTTCTGTTCAAGCGCCATCTAC | 2.27 RPM ratio (pull-down/input)

Sequence | binding signal
GATGATTGTTCTCCCAGCTGATGAATTCCTGATTTCGAGTAAACAAATTTTCCTAATCTTTCTGTTCAAGCGCCATCTAC | 1.02 RPM ratio (pull-down/input)
GATGATTGTTCTCCCAGCTGATGAATTTTTATTGTCGAGTAAACAAATTTTCCTAATCTTTCTGTTCAAGCGCCATCTAC | 2.51 RPM ratio (pull-down/input)
GATGATTGTTCTCCCAGCTGATGAATTGCAGTTGTCGAGTAAACAAATTTTCCTAATCTTTCTGTTCAAGCGCCATCTAC | 1.34 RPM ratio (pull-down/input)
GATGATTGTTCTCCCAGCTGATGAATTTGTACTATCGAGTAAACAAATTTTCCTAATCTTTCTGTTCAAGCGCCATCTAC | 1.22 RPM ratio (pull-down/input)
GATGATTGTTCTCCCAGCTGATGAATTTTGTATATCGAGTAAACAAATTTTCCTAATCTTTCTGTTCAAGCGCCATCTAC | 2.33 RPM ratio (pull-down/input)
GATGATTGTTCTCCCAGCTGATGAATTGATTGTTTCGAGTAAACAAATTTTCCTAATCTTTCTGTTCAAGCGCCATCTAC | 1.61 RPM ratio (pull-down/input)
GATGATTGTTCTCCCAGCTGATGAATTCGGCCTATCGAGTAAACAAATTTTCCTAATCTTTCTGTTCAAGCGCCATCTAC | 0.817 RPM ratio (pull-down/input)
GATGATTGTTCTCCCAGCTGATGAATTGATTACATCGAGTAAACAAATTTTCCTAATCTTTCTGTTCAAGCGCCATCTAC | 1.58 RPM ratio (pull-down/input)
GATGATTGTTCTCCCAGCTGATGAATTGCATCCCTCGAGTAAACAAATTTTCCTAATCTTTCTGTTCAAGCGCCATCTAC | 1.46 RPM ratio (pull-down/input)
GATGATTGTTCTCCCAGCTGATGAATTTGTGTTGTCGAGTAAACAAATTTTCCTAATCTTTCTGTTCAAGCGCCATCTAC | 2.64 RPM ratio (pull-down/input)
GATGATTGTTCTCCCAGCTGATGAATTGATTTATTCGAGTAAACAAATTTTCCTAATCTTTCTGTTCAAGCGCCATCTAC | 1.27 RPM ratio (pull-down/input)
GATGATTGTTCTCCCAGCTGATGAATTATTTGCGTCGAGTAAACAAATTTTCCTAATCTTTCTGTTCAAGCGCCATCTAC | 1.66 RPM ratio (pull-down/input)
GATGATTGTTCTCCCAGCTGATGAATTTTTGTTATCGAGTAAACAAATTTTCCTAATCTTTCTGTTCAAGCGCCATCTAC | 2.35 RPM ratio (pull-down/input)
GATGATTGTTCTCCCAGCTGATGAATTGACGCGGTCGAGTAAACAAATTTTCCTAATCTTTCTGTTCAAGCGCCATCTAC | 1.01 RPM ratio (pull-down/input)
GATGATTGTTCTCCCAGCTGATGAATTCACCACATCGAGTAAACAAATTTTCCTAATCTTTCTGTTCAAGCGCCATCTAC | 1.12 RPM ratio (pull-down/input)
GATGATTGTTCTCCCAGCTGATGAATTAGCTTACTCGAGTAAACAAATTTTCCTAATCTTTCTGTTCAAGCGCCATCTAC | 0.938 RPM ratio (pull-down/input)
